The antibiotic and cytotoxicity screens of Wong et al. (2023)
About 1,500 (3.8%) of roughly 39,000 compounds were called active. The sample as a whole holds a higher share of actives than the screen did.

test system: HSkMC (human skeletal muscle cells); assay: cytotoxicity call (relative viability < 0.9); details: 10 µM

Row | SMILES | cytotoxicity call
1 | COc1ccc(S(=O)(=O)Nc2cccc3c2O[C@@H](CN(C)S(=O)(=O)c2cn(C)cn2)[C@H](C)CN([C@H](C)CO)C3=O)cc1 | inactive
2 | N#Cc1ccc(-c2cccs2)nc1 | inactive
3 | C[C@@H]1CN([C@H](C)CO)C(=O)c2cc(C#CC3(O)CCCC3)cnc2O[C@@H]1CN(C)C(=O)C1CCCCC1 | inactive
4 | Cn1c(=O)[nH]c2nnc(-c3ccccn3)nc2c1=O | inactive
5 | C[C@@H]1CCCCO[C@@H](CN(C)Cc2ccc(Cl)c(Cl)c2)[C@@H](C)CN([C@@H](C)CO)C(=O)c2cc(NC(=O)Nc3ccc(F)cc3)ccc2O1 | inactive
6 | COc1ccc(CN(C)C[C@@H]2OCCCC[C@H](C)Oc3ccc(NC(=O)CCC(F)(F)F)cc3C(=O)N([C@@H](C)CO)C[C@H]2C)cc1 | inactive
7 | O=C(C[C@@H]1CC[C@H]2[C@@H](COC[C@H](O)CN2C(=O)c2ccncc2)O1)NC1CCC1 | inactive
8 | C[C@H](CO)N1C[C@H](C)[C@H](CN(C)Cc2ccc(C(F)(F)F)cc2)Oc2ccc(NC(=O)Nc3ccc(F)cc3)cc2CC1=O | active
9 | C[C@H](CO)N1C[C@H](C)[C@H](CN(C)Cc2ccc(Cl)c(Cl)c2)Oc2ccc(NC(=O)Cc3ccccc3)cc2C1=O | inactive
10 | COCCCN1C(=O)[C@@]2(Cc3ccccc31)c1ccccc1C(=O)N(Cc1ccccc1)[C@H]2c1ccc(CO)cc1 | inactive
11 | O=C(C[C@@H]1CC[C@@H]2[C@H](COC[C@@H](O)CN2S(=O)(=O)c2ccc(Cl)cc2)O1)NCC1CCCCC1 | inactive
12 | C[C@H]1CCCCO[C@H](CN(C)Cc2ccc(Cl)c(Cl)c2)[C@@H](C)CN([C@@H](C)CO)C(=O)c2cc(NS(=O)(=O)c3ccc(F)cc3)ccc2O1 | active
13 | COc1ccc2c3c([nH]c2c1)[C@H](CO)N(C[C@]13CN(CCc2ccccc2)C1)C(=O)CN1CCOCC1 | inactive
14 | C[C@H](CO)N1C[C@H](C)[C@@H](CN(C)C(=O)Nc2ccccc2)OCCCC[C@H](C)Oc2ccc(NC(=O)Cc3ccccc3)cc2C1=O | inactive
15 | COc1ccc(CNC(=O)[C@H](c2ccc(C)cc2)N(Cc2cccs2)C(=O)c2ccc3c(c2)OCCO3)cc1 | active
16 | CC(C)=CCCC(C)=CCO | inactive
17 | COc1ccc(CN(C)C[C@H]2OCCCC[C@H](C)Oc3ccc(NS(=O)(=O)c4ccc(OC)cc4)cc3C(=O)N([C@@H](C)CO)C[C@@H]2C)cc1 | inactive
18 | Cc1ccc(-c2cnc3c(c2)C(=O)N([C@@H](C)CO)C[C@@H](C)[C@H](CN(C)C(=O)Cc2ccncc2)O3)cc1 | inactive
19 | COCC(=O)Nc1ccc2c(c1)CC(=O)N2 | inactive
20 | C[C@@H]1CN([C@@H](C)CO)S(=O)(=O)c2ccc(C#CC3(O)CCCC3)cc2O[C@H]1CN(C)C(=O)Nc1ccc(F)cc1 | inactive
21 | C[C@@H]1CCCCO[C@@H](CN(C)S(=O)(=O)c2ccc(Cl)cc2)[C@@H](C)CN([C@H](C)CO)C(=O)c2cc(NC(=O)Nc3cccc4ccccc34)ccc2O1 | inactive
22 | CCSc1nnc2c(=O)[nH]c(=O)[nH]c2n1 | inactive

Row | SMILES | cytotoxicity call
23 | C[C@@H]1CCCCO[C@H](CN(C)C(=O)Nc2cccc3ccccc23)[C@H](C)CN([C@H](C)CO)C(=O)c2cc(NS(=O)(=O)c3cccs3)ccc2O1 | active
24 | CCc1ccc(NC(=S)Nc2ccccc2C(C)C)cc1 | inactive
25 | C[C@H](CO)N1C[C@H](C)[C@@H](CN(C)C(=O)Nc2ccc(-c3ccccc3)cc2)OCc2ccccc2-c2ccccc2C1=O | inactive
26 | CC(C)(C)c1ccc(C(O)CCCN2CCC(C(O)(c3ccccc3)c3ccccc3)CC2)cc1 (stereo not given) | active
27 | C[C@H]1CN([C@@H](C)CO)C(=O)c2c(c3ccccc3n2C)-c2ccccc2CO[C@H]1CN(C)Cc1cccc(C(F)(F)F)c1 | inactive
28 | C[C@@H]1CN([C@H](C)CO)C(=O)Cc2cc(NC(=O)CCCCCC(=O)Nc3ccccc3N)ccc2O[C@@H]1CN(C)CC1CCCCC1 | active
29 | C[C@@H]1CN([C@H](C)CO)C(=O)c2cccc(NC(=O)Nc3cccc4ccccc34)c2O[C@H]1CN(C)C(=O)Nc1ccccc1 | inactive
30 | C[C@@H]1CN([C@H](C)CO)C(=O)Cc2cc(NC(=O)CCC(F)(F)F)ccc2O[C@H]1CN(C)Cc1ccc(Oc2ccccc2)cc1 | inactive
31 | C[N+](C)(C)CCCC[C@@H]1NC(=O)[C@@H]2C[C@H](C(=O)NCc3ccc(F)cc3)[C@H](c3cccc(OCCO)c3)N2C1=O | inactive
32 | Cc1cc(C(=O)Nc2ccc3c(c2)C(=O)N(C)[C@@H]2CC[C@H](CC(=O)NCC(F)(F)F)O[C@@H]2CO3)no1 | inactive
33 | C[C@@H]1CN([C@H](C)CO)C(=O)c2cccc(NC(=O)c3ccc(-c4nccs4)cc3)c2O[C@H]1CN(C)Cc1ccc(C(F)(F)F)cc1 | active
34 | CC(=O)N(C)C[C@@H]1Oc2ncc(C#CC(C)(C)O)cc2C(=O)N([C@@H](C)CO)C[C@H]1C | inactive
35 | O=C(C[C@@H]1C=C[C@H](NC(=O)c2ccc3c(c2)OCO3)[C@H](CO)O1)NCc1ccc(Oc2ccccc2)cc1 | inactive
36 | CC(/C=C/C(=O)NO)=C\c1ccccc1OC[C@@H]1[C@H]2C[C@H]3c4[nH]c5ccccc5c4CCN3C[C@@H]2CC[C@@H]1O | inactive
37 | C[C@H](CO)N1C[C@H](C)[C@H](CN(C)Cc2ccc(C(F)(F)F)cc2)Oc2ccc(NC(=O)Nc3ccc4c(c3)OCO4)cc2CC1=O | inactive
38 | C[C@H]1CCCCO[C@H](CN(C)C(=O)NC2CCCCC2)[C@@H](C)CN([C@@H](C)CO)C(=O)c2cc(NS(=O)(=O)c3cccs3)ccc2O1 | inactive
39 | Cc1noc(C)c1S(=O)(=O)Nc1ccc2c(c1)C(=O)N([C@H](C)CO)C[C@H](C)[C@@H](CN(C)Cc1ccc(Oc3ccccc3)cc1)O2 | inactive
40 | C[C@@H]1CCCCO[C@H](CN(C)S(=O)(=O)c2cccs2)[C@@H](C)CN([C@H](C)CO)C(=O)c2cc(NC(=O)CCC(F)(F)F)ccc2O1 | inactive
41 | COc1ccc(OC)c(CCNC(=O)CN)c1 | inactive
42 | COc1ccccc1C#Cc1ccc2c(c1)O[C@@H](CN(C)Cc1cccnc1)[C@H](C)CN([C@@H](C)CO)S2(=O)=O | active
43 | C[C@H]1CCCCO[C@H](CN(C)Cc2ccc(Cl)c(Cl)c2)[C@@H](C)CN([C@@H](C)CO)C(=O)c2cc(NC(=O)Nc3ccc(F)cc3)ccc2O1 | inactive
44 | C[C@H]1CN([C@@H](C)CO)C(=O)c2cc(NC(=O)Nc3ccc(F)cc3)ccc2O[C@@H]1CN(C)CC1CCCCC1 | inactive

Row | SMILES | cytotoxicity call
45 | C[C@@H]1CN([C@H](C)CO)C(=O)c2cccc(NC(=O)c3ccc(-c4nccs4)cc3)c2O[C@@H]1CN(C)Cc1ccc(Cl)c(Cl)c1 | inactive
46 | C[C@H](CO)N1C[C@H](C)[C@H](CN(C)Cc2ccc(-c3ccccc3)cc2)Oc2ccc(NC(=O)Nc3ccc(F)cc3)cc2CC1=O | active
47 | COc1ccccc1CNC(=O)C[C@@H]1C[C@H]2c3cc(NC(=O)c4cccnc4)ccc3O[C@H]2[C@@H](CO)O1 | inactive
48 | Cc1noc(C)c1NC(=O)N(C)C[C@@H]1OCCCC[C@H](C)Oc2ccc(NS(=O)(=O)c3ccc(F)cc3)cc2C(=O)N([C@H](C)CO)C[C@@H]1C | inactive
49 | COc1ccc([Si](C)(C)[C@H]2[C@H](CCO)O[C@@]3(C(=O)N(Cc4ccc(N5C(=O)c6cccc7cccc5c67)cc4)c4ccccc43)[C@@H]2C)cc1 | inactive
50 | Cc1noc(C)c1NC(=O)Nc1ccc2c(c1)C(=O)N([C@H](C)CO)C[C@H](C)[C@@H](CN(C)Cc1ccc(Oc3ccccc3)cc1)O2 | inactive
51 | CCN(CC)CCCCNc1ncc2cc(-c3cc(OC)cc(OC)c3)c(NC(=O)NC(C)(C)C)nc2n1 | active
52 | COc1cccc(CNC(=O)C[C@H]2C=C[C@H](NC(=O)C3CCOCC3)[C@H](CO)O2)c1 | inactive
53 | C[C@@H]1O[C@@H](O[C@H]2[C@H](O)[C@@H](O)[C@H](OC[C@H]3O[C@@H](OC(=O)[C@]45CCC(C)(C)C[C@@H]4C4=CC[C@H]6[C@@]7(C)CC[C@H](O[C@H]8OC[C@H](O)[C@H](O)[C@H]8O[C@H]8O[C@@H](C)[C@H](O)[C@@H](O)[C@H]8O)[C@@](C)(CO)[C@@H]7CC[C@@]6(C)[C@]4(C)CC5)[C@H](O)[C@@H](O)[C@@H]3O)O[C@@H]2CO)[C@H](O)[C@H](O)[C@H]1O | inactive
54 | COc1ccc(NC(=O)Nc2cccc3c2O[C@H](CN(C)Cc2ccc(Oc4ccccc4)cc2)[C@H](C)CN([C@H](C)CO)C3=O)cc1 | inactive
55 | Cc1ccc(S(=O)(=O)N(C)C[C@H]2Oc3ccc(NS(=O)(=O)c4c(C)noc4C)cc3CC(=O)N([C@H](C)CO)C[C@@H]2C)cc1 | inactive
56 | O=C(C[C@H]1CC[C@H]2[C@@H](COC[C@H](O)CN2C(=O)Nc2cccc(F)c2)O1)NCCCN1CCOCC1 | inactive
57 | CC(=O)NCCn1cccc1 | inactive
58 | C[C@H]1CN([C@@H](C)CO)C(=O)Cc2cc(NC(=O)Nc3cccc4ccccc34)ccc2O[C@@H]1CN(C)Cc1ccc(C(=O)O)cc1 | inactive
59 | COCCCNc1ncnc(N)c1[N+](=O)[O-] | inactive
60 | C[C@H]1CN([C@@H](C)CO)C(=O)c2cc(NC(=O)Cc3cn(C)c4ccccc34)ccc2O[C@H]1CN(C)Cc1ccc(C(=O)Nc2ccccc2N)cc1 | inactive
61 | C[C@H](CO)N1C[C@H](C)[C@H](CN(C)C(=O)Nc2ccccc2)Oc2ccc(NC(=O)Nc3ccc(C(F)(F)F)cc3)cc2C1=O | active
62 | C[C@@H]1CCCCO[C@H](CN(C)C(=O)Nc2cccc3ccccc23)[C@@H](C)CN([C@H](C)CO)C(=O)c2cc(NC(=O)NC3CCCCC3)ccc2O1 | inactive
63 | C[C@@H]1CN([C@H](C)CO)C(=O)Cc2cc(NC(=O)C3CCCCC3)ccc2O[C@@H]1CN(C)Cc1ccc(-c2ccccc2)cc1 | active
64 | Cc1noc(C)c1NC(=O)Nc1ccc2c(c1)C(=O)N([C@@H](C)CO)C[C@@H](C)[C@@H](CN(C)C(=O)C1CCCCC1)OCCCC[C@H](C)O2 | inactive
65 | CC(=O)Oc1ccccc1C(=O)Nc1ncc([N+](=O)[O-])s1 | active
